For seven molecules, inhibition results are on record in ChEMBL document CHEMBL1961873, “Compounds: GSK PKIS; Assays: Nanosyn kinase panel” (2012).

In general, inhibition refers to the drop in the measured response relative to a control, in per cent.

The target of assay [1] is T1, Tyrosine-protein kinase receptor TYRO3 (Homo sapiens) (UniProt Q06418).
T1 sequence (whole entry): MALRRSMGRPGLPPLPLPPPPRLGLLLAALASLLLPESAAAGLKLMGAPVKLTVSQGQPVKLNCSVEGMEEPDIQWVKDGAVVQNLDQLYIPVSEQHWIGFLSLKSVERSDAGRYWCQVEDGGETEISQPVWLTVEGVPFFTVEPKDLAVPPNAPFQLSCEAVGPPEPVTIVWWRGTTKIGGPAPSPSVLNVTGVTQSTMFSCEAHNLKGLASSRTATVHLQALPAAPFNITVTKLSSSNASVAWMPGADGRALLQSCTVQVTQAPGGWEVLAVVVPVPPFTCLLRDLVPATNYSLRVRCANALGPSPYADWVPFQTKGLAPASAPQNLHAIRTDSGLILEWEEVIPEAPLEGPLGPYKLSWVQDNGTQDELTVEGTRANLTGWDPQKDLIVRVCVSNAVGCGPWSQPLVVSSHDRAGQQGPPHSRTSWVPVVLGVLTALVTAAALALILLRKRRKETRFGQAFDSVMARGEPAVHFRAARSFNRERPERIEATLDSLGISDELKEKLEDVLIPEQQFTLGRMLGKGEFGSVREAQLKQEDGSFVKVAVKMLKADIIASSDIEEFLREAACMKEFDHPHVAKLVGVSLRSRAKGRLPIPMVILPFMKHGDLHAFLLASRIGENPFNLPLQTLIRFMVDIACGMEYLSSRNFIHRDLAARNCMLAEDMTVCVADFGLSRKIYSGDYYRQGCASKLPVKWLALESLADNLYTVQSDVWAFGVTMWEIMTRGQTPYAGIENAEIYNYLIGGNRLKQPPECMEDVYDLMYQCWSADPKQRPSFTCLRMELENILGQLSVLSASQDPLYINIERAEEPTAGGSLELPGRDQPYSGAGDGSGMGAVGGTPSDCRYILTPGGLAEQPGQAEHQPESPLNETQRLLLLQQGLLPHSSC
The note with it: at 1 µM.

Assay [2] has as its target Tyrosine-protein kinase Yes (Homo sapiens) (UniProt P07947). The note with it: at 0.1 µM.
For assay [3] the target is unchanged. The note with it: at 1 µM.
Assay [4] concerns the target T2, Tyrosine-protein kinase ZAP-70 (Homo sapiens) (UniProt P43403).
T2 sequence (whole entry): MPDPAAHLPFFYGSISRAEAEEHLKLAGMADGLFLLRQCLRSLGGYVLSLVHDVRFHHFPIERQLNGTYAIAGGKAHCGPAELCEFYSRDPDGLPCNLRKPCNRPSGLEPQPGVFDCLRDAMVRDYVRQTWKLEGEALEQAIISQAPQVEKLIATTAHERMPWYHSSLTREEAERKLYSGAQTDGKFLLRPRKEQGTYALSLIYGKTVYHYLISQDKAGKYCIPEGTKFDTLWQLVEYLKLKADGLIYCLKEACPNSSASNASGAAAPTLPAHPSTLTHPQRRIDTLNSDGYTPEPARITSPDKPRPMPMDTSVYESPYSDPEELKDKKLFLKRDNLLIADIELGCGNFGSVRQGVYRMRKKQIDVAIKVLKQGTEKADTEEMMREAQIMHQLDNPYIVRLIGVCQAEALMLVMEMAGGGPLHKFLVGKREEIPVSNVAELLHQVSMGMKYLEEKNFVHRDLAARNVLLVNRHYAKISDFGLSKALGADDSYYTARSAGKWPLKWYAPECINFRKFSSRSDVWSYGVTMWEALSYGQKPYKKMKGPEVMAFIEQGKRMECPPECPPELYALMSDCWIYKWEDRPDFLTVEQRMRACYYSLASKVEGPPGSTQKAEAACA
Conditions: at 0.1 µM.

The target of assay [5] is T2, Tyrosine-protein kinase ZAP-70 (Homo sapiens). The note with it: at 1 µM.
Assay [6] concerns the target Serine/threonine-protein kinase B-raf (Homo sapiens) (UniProt P15056). Conditions: at 0.1 µM.
The target is the same in assay [7]. The note with it: at 1 µM.
Assay [8] deals with Serine/threonine-protein kinase B-raf (Homo sapiens), P15056 [V600E]. Conditions: at 0.1 µM.
Chain of Serine/threonine-protein kinase B-raf (Homo sapiens), P15056 [V600E] (P15056 whole entry V600E): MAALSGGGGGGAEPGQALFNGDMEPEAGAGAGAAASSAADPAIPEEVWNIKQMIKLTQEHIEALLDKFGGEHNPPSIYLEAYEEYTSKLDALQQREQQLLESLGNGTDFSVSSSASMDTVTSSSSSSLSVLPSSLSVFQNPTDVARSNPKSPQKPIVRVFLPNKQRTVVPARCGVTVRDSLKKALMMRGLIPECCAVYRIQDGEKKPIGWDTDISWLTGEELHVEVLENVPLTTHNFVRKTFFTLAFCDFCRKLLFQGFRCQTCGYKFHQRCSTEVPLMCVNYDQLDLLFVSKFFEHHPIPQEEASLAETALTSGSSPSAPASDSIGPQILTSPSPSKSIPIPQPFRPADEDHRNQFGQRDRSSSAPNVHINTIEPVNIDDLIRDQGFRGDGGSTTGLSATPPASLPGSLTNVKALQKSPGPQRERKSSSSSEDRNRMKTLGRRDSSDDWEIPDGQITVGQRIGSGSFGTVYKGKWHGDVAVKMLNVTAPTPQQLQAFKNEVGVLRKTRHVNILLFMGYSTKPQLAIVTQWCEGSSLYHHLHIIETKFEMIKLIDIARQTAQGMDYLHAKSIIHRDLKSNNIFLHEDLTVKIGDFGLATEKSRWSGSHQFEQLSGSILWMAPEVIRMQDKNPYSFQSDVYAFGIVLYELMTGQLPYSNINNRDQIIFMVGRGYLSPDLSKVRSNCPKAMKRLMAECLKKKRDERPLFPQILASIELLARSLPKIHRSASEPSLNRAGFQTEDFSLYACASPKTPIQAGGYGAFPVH
Assay [9] has the same test system. The note with it: at 1 µM.
Assay [10] has as its target RAF proto-oncogene serine/threonine-protein kinase (Homo sapiens) (UniProt P04049). The note with it: at 0.1 µM.
The target is the same in assay [11]. The note with it: at 1 µM.
In assay [12] the target is T3, Interleukin-1 receptor-associated kinase 4 (Homo sapiens) (UniProt Q9NWZ3).
T3 sequence (whole entry): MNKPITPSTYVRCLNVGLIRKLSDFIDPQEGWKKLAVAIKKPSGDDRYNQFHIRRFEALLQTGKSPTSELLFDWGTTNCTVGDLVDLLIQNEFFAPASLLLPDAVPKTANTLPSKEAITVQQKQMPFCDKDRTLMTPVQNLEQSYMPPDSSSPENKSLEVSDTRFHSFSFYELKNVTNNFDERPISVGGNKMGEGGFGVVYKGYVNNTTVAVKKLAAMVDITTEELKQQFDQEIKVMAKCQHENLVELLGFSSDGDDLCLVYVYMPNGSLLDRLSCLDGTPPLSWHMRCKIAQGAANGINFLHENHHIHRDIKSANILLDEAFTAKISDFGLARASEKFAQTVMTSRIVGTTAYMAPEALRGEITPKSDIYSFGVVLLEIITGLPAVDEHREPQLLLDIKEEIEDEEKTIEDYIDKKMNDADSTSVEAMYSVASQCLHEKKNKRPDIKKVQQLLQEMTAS
Conditions: at 0.1 µM.

In assay [13] the target is T3, Interleukin-1 receptor-associated kinase 4 (Homo sapiens). The note with it: at 1 µM.
Assay [14] addresses Leucine-rich repeat serine/threonine-protein kinase 2 (Homo sapiens) (UniProt Q5S007). The note with it: at 0.1 µM.
The target is the same in assay [15]. The note with it: at 1 µM.
The subject of assay [16] is Leucine-rich repeat serine/threonine-protein kinase 2 (Homo sapiens), Q5S007 [G2019S]. The note with it: at 0.1 µM.
Assay [17] has the same test system. The note with it: at 1 µM.

Molecules are shown by their SMILES.

Chain of Serine/threonine-protein kinase B-raf (Homo sapiens) (P15056 whole entry): as the sequence (P15056 whole entry V600E) above, with E600V counted along it
Chain of Leucine-rich repeat serine/threonine-protein kinase 2 (Homo sapiens), Q5S007 [G2019S] (Q5S007 whole entry G2019S): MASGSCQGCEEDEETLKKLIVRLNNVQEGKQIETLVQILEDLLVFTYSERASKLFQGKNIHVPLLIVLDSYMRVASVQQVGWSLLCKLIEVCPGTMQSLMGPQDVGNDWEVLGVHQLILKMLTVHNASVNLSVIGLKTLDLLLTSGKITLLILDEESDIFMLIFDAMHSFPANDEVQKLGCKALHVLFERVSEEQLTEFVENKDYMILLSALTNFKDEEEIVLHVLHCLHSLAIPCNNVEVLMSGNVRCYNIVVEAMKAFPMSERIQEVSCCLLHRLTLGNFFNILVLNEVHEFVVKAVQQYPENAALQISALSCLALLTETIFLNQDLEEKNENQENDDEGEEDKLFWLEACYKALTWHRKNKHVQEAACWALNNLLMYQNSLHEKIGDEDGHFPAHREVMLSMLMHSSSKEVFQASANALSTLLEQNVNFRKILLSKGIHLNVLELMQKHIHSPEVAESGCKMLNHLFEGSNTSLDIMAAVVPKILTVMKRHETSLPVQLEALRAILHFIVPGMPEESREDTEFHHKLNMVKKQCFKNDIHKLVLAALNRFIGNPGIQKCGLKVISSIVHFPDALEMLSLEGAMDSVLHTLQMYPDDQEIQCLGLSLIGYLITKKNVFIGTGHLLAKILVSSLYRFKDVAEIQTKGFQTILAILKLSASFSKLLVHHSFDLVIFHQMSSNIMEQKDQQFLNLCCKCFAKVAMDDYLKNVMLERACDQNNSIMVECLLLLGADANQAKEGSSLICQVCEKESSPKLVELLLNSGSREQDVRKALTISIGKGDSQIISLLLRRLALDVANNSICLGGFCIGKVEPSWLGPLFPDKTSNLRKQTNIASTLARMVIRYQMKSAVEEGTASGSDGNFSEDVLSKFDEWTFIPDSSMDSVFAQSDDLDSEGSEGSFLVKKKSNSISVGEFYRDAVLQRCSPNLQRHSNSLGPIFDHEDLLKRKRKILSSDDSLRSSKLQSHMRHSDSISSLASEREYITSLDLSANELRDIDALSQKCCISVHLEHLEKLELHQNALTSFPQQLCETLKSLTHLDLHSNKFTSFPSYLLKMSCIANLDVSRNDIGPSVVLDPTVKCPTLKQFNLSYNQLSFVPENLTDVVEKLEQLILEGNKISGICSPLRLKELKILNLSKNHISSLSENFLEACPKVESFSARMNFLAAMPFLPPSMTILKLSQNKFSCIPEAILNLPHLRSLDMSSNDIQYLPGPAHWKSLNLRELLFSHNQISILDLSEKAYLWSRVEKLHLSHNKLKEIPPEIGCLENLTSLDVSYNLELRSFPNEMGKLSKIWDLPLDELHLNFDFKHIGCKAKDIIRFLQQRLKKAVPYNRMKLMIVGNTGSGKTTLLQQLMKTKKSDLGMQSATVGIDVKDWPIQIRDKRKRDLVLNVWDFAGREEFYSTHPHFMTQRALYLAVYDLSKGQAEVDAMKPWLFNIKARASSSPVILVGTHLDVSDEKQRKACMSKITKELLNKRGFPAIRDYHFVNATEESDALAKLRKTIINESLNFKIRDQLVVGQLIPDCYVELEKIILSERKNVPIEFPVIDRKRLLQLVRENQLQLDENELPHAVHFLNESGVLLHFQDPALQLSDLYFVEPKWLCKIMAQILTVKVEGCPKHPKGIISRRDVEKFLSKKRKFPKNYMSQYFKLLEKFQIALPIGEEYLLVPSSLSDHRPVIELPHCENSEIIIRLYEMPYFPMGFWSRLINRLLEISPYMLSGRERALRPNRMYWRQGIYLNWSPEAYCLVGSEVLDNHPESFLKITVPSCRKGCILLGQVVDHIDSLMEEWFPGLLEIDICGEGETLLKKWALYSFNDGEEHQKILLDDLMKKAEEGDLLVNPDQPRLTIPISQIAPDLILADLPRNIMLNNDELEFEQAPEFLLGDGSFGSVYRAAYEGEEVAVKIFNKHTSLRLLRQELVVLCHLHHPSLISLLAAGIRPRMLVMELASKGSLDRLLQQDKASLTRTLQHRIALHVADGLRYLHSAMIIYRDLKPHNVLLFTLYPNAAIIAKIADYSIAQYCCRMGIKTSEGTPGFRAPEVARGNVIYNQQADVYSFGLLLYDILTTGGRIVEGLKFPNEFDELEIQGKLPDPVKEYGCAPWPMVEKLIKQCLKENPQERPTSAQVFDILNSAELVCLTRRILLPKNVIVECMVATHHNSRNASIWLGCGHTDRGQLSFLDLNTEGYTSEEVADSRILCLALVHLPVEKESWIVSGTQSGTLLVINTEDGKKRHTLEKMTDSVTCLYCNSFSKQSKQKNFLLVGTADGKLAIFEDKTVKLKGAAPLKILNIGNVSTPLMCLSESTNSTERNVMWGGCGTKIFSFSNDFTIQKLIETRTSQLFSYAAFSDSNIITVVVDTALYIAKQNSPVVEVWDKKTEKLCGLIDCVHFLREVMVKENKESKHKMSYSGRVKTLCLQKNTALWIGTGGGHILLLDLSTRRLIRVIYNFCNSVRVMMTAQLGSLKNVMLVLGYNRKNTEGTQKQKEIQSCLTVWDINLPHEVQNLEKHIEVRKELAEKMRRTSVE
Chain of Tyrosine-protein kinase Yes (Homo sapiens) (P07947 2-543 limits assumed): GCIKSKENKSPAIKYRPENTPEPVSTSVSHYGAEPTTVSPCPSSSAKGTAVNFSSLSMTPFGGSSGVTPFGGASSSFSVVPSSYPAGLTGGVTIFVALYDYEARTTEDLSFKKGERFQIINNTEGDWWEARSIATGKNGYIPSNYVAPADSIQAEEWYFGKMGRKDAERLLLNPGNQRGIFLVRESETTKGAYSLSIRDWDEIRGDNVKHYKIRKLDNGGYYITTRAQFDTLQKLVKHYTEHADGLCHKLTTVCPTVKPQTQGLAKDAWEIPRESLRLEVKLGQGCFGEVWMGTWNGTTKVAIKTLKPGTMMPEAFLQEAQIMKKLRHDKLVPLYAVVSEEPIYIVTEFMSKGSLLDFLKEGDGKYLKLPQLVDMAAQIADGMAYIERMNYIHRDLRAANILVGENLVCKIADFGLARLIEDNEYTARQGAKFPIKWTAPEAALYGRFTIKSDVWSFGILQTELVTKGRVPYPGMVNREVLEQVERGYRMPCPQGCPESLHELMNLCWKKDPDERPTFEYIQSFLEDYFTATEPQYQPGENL
Chain of RAF proto-oncogene serine/threonine-protein kinase (Homo sapiens) (P04049 whole entry): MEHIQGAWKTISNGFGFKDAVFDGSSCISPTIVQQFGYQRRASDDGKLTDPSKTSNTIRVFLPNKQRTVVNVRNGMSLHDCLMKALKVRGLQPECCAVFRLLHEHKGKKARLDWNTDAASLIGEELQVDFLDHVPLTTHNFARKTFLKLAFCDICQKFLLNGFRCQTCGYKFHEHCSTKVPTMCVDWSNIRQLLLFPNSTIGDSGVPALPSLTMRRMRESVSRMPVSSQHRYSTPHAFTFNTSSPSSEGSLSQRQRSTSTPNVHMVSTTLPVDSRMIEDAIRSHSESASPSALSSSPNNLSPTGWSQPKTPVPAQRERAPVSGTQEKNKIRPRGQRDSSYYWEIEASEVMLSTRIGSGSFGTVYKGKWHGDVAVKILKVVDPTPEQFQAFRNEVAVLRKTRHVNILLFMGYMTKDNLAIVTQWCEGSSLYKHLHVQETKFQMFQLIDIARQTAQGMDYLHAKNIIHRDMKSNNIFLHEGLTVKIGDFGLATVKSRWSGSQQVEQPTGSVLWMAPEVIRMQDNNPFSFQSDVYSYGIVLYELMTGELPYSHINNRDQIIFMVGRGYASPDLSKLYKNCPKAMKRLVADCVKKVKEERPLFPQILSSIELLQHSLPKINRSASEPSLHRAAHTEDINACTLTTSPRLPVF
Chain of Leucine-rich repeat serine/threonine-protein kinase 2 (Homo sapiens) (Q5S007 whole entry): as the sequence (Q5S007 whole entry G2019S) above, with S2019G counted along it

With `NC(=O)c1sc(-n2cnc3cc(C(F)(F)F)ccc32)cc1OCc1ccccc1Br`, the inhibition in assay [1] is 2.02%; in assay [2] it was 2.56%; in [3], 3.46%; in assay [4] it was -0.71%; in assay [5], 1.87%; in [6], 3.64%. Moreover, the inhibition in [7] is 2.26%; in assay [8], 1.31%; in assay [9], 2.01%; in assay [10], 1.82%; in assay [11] it was 5.05%; in assay [12], 0.4%. Also, the inhibition in [13] amounted to 1.13%; in assay [14], 3.39%; in assay [15], 6.23%; in [16], 3.66%; in assay [17] it was 6.47%.
Turning to `CCn1c(-c2nonc2N)nc2c(C#CC(C)(C)O)ncc(OCC3CCNCC3)c21`, the inhibition is 3.34% in [1]; 2.71% in [2]; 6.72% in assay [3]; -3.36% in [4]; -3.17% in [5]; 4.38% in assay [6]. In addition, the inhibition in [7] is 2.78%; in assay [8], 4.23%; in [9], 2.64%; in assay [10], 3.07%; in [11], 1.08%; in assay [12] it was -1.36%. Also, the inhibition in assay [13] was 1.24%; in assay [14] it was -2.92%; in assay [15] it was 5%; in assay [16], 1.31%; in assay [17], 16.7%.
As to `Cc1cc(-c2ccco2)cc(C)c1/C=C/c1cncc(-c2nn[nH]n2)c1`, the inhibition in assay [1] was 0.02%; in [2], 1.68%; in assay [3] it was 6.08%; in [4], -1.84%; in assay [5], 0.77%; in [6] it was 1.61%. The inhibition is 1.61% in assay [7]; 1.63% in assay [8]; 3% in assay [9]; -1.69% in assay [10]; -5.34% in assay [11]; -0.17% in assay [12]. Further, the inhibition is -0.12% in assay [13]; 4.45% in assay [14]; 8.02% in assay [15]; 5.52% in assay [16]; 5.78% in assay [17].
In the case of `COc1cc(C=NNc2ncnc3c2cnn3Cc2ccccc2)ccc1O`, the inhibition was 7.59% in assay [1]; 14.6% in assay [2]; 30% in assay [3]; 2.67% in [4]; 1.13% in assay [5]; -5.44% in assay [6]. Further, the inhibition was -5.52% in assay [7]; -5.58% in assay [8]; -4.22% in [9]; -0.2% in [10]; 8.55% in [11]; 1.48% in assay [12]. Moreover, the inhibition in [13] is -1.52%; in [14], -2.34%; in assay [15], 3.59%; in assay [16] it was 1.06%; in [17], 10.1%.
Turning to `Nc1nonc1-c1nc2cnccc2n1C1CCCCC1`, the inhibition is -0.87% in [1]; 1.72% in [2]; 3.33% in [3]; -2% in assay [4]; -0.79% in [5]; -2.13% in [6]. The inhibition in assay [7] was 4.56%; in [8], -1.6%; in assay [9], 5.12%; in [10], 2.21%; in [11], 13.7%; in [12], 2.08%. For the same molecule, the inhibition in assay [13] was -1.3%; in assay [14] it was 4.67%; in [15], 20%; in assay [16], 9.49%; in [17], 45.5%.
Take `COc1cccc(COc2cc(-n3cnc4ccccc43)sc2C(N)=O)c1`: the inhibition in assay [1] is -0.77%; in assay [2] it was 0.89%; in [3], 1.25%; in assay [4], -1.78%; in [5], 0.73%; in assay [6] it was -0.39%. The inhibition is 1.18% in assay [7]; 0.3% in assay [8]; 1.75% in assay [9]; 2.33% in assay [10]; 0.06% in assay [11]; -1.12% in assay [12]. In addition, the inhibition is -1.16% in assay [13]; 2.35% in assay [14]; 14.6% in assay [15]; 5.15% in [16]; 31.2% in assay [17].
Take `NS(=O)(=O)c1ccc(N/C=C2\C(=O)Nc3ccc4ncsc4c32)cc1`: the inhibition in assay [1] was 24.1%; in assay [2], 2.73%; in assay [3], 26.7%; in [4] it was -5.22%; in assay [5], 5.97%; in assay [6] it was 11%. Further, the inhibition was 41% in assay [7]; 9.06% in [8]; 37.5% in [9]; -1.4% in assay [10]; 0.21% in [11]; 1.82% in assay [12]. For the same molecule, the inhibition was determined as 2.58% in assay [13]; 17.8% in assay [14]; 58.6% in [15]; 29.4% in assay [16]; 58.9% in assay [17].
